Measured values published in ChEMBL document CHEMBL1201862, “PubChem BioAssay data set” (2004).
The whole screen tested about 270,000 compounds, of which about 5,800 (2.1%) were called active. Another 16% or so got no clear call; they are omitted. No cut-off for these calls is given here. The full list was thinned out, with actives kept by preference.

molecular target: Microtubule-associated protein tau (Homo sapiens) (UniProt P10636); assay: qHTS for Inhibitors of Tau Fibril Formation, Thioflavin T Binding. [Related pubchem assays: 596 ]
Sequence (P10636 whole entry): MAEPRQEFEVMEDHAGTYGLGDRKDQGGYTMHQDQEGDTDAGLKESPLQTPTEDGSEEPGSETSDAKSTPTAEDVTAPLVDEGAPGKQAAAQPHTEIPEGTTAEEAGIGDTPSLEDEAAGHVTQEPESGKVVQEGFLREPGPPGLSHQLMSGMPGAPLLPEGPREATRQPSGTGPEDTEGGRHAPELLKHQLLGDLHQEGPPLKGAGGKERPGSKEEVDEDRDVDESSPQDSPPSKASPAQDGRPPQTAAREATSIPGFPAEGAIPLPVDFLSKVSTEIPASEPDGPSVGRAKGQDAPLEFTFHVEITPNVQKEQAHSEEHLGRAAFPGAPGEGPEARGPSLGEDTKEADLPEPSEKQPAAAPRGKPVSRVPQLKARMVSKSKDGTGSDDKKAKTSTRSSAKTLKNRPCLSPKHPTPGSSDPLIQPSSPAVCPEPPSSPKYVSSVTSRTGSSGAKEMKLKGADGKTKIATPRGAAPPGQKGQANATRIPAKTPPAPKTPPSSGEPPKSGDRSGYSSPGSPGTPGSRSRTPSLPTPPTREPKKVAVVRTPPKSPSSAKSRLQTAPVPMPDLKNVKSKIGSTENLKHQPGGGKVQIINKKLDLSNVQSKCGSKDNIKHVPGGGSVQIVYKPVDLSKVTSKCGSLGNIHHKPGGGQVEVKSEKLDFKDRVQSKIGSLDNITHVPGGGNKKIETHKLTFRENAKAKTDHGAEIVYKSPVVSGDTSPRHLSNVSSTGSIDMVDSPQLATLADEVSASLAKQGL

Structure (SMILES) | Potency
O=C(O)c1cc(/N=N/c2ccc(S(=O)(=O)Nc3ccccn3)cc2)ccc1O | 12.6 µM (active)
